# Experimental data as given in PubChem BioAssay (NCATS).
# Results filed as inconclusive are left out. A call without a number means that no potency is given here. The source made the active and inactive calls. Calls follow the shape of the dose curve; as a rule, active = well fitted cell-killing curve with a large enough effect; inconclusive = small, poorly fitted or top-dose-only effect, or effect the other way; inactive = no such curve, though single readings can be large or run the other way. Positions of bridges follow the written chain, without caps; N, C: chain ends. Non-standard residues stand in square brackets, D forms with d. Residues, ends and D or L forms follow the SMILES beside them. ξ: configuration not given here. *: point of attachment. Octanoyl(6-Me) = CCC(C)CCCCC(=O)*; ξThr(3R) = C[C@@H](O)C(N)C(=O)O; dDab = NCC[C@@H](N)C(=O)O; Dab = NCC[C@H](N)C(=O)O
# Assay: Quantitative High-Throughput drug screen in 47 multiple myeloma cell lines against the NCATS MIPE library collection: H1112_PLB cell viability assay (AID 1918967; also: nearly all actives have a fitted effect of over 30% in size)
# Conditions: H1112 myeloma cells viability, ATP luminescence, 48 h; series mostly up to 45.8 µM
# Description: PI: Beverly A. Mock Ph.D.
# Laboratory of Cancer Biology and Genetics,
# Center for Cancer Research, National Cancer Institute,
# National Institute of Health, Bethesda, Maryland
# Drug resistance and disease progression are common in multiple myeloma (MM) patients, underscoring the need for new therapeutic combinations. […] We hypothesized that effective combinations would reduce MYC expression and enhance p16 activity. […] These preclinical data identify potentially useful drug combinations for evaluation in drug-resistant MM and reveal potential mechanisms of combined drug sensitivity.
# Described herein is the primary MIPE qHTS used to cherrypick compounds. Validated compounds were then further tested for potential synergistic activiy.
# [1] Peat TJ, Gaikwad SM, Dubois W, Gyabaah-Kessie N, Zhang S, Gorjifard S, Phyo Z, Andres M, Hughitt VK, Simpson RM, Miller MA, Girvin AT, Taylor A, Williams D, D'Antonio N, Zhang Y, Rajagopalan A, Flietner E, Wilson K, Zhang X, Shinn P, Klumpp-Thomas C, McKnight C, Itkin Z, Chen L, Kazandijian D, Zhang J, Michalowski AM, Simmons JK, Keats J, Thomas CJ, Mock BA. Drug combinations identified by high-throughput screening promote cell cycle transition and upregulate Smad pathways in myeloma. Cancer Lett. 2023 Aug 1;568:216284. doi: 10.1016/j.canlet.2023.216284. Epub 2023 Jun 24. PMID: 37356470; PMCID: PMC10408729.
# SEQUENCE No. (e.g., 1, 2, 3, etc.); […] (e.g., Cells, Incubation, Reagent, etc.); VALUE and DESCRIPTION.
# 1; Cells; 5 uL; white, solid bottom 1536-well Greiner assay plate.
# 2; Compounds; 23 nL; Kalypsis pin tool (Wako USA) equipped with a 1536-well pin head to transfer to the assay plates.
# 3; Incubation; 48 hours; 37C incubation.
# 4; Reagent;5uL; CellTiter Glo (Promega).
# 5; Detector; 425V; Luminescence; Viewlux PerkinElmer.
# NOTES (numbers refer to Sequence numbers above)
# 1. The cell-based screening methods employed in this study were like those previously published. Briefly, the corresponding myeloma cell lines were screened in 1,536-well plates with 500 cells, 5-uL per well for inhibition of cell viability (assessed by measuring ATP levels with CellTiterGlo).
# 2. NCATS MIPE 4.0 library of approved and investigational drugs were added using the Kalypsis pin tool. Wells treated with DMSO only for 100% viability and media only wells for 0% viability were used as controls.
# 3. The assay plates were covered and incubated for 48 hours in a 37C, 5% CO2 incubator with controlled humidity.
# 4. After 48 hours, CellTilter-GloTM luminescent substrate mix (Promega) reagent was added to the assay plate and plates we incubated for 5 min at room temperature.
# 5. Signal was measured as median relative luminescence units on a ViewLux (PerkinElmer) multiplate reader.
# [1] Heske CM, Davis MI, Baumgart JT, Wilson K, Gormally MV, Chen L, Zhang X, Ceribelli M, Duveau DY, Guha R, Ferrer M, Arnaldez FI, Ji J, Tran HL, Zhang Y, Mendoza A, Helman LJ, Thomas CJ. Matrix Screen Identifies Synergistic Combination of PARP Inhibitors and Nicotinamide Phosphoribosyltransferase (NAMPT) Inhibitors in Ewing Sarcoma. Clin Cancer Res. 2017 Dec 1;23(23):7301-7311. doi: 10.1158/1078-0432.CCR-17-1121. Epub 2017 Sep 12. PMID: 28899971; PMCID: PMC6636827.
# Potency is read from the fitted curve at half-maximal effect.
row,SMILES,Potency
1,O=S(=O)(O)CCSSCCS(=O)(=O)O,inactive
2,CCS(=O)(=O)Nc1ccc2[nH]c(O)c(C(=Nc3ccc(CN4CCCCC4)cc3)c3ccccc3)c2c1,4.69 µM (active)
3,CC(C=CC(=O)NO)=C[C@@H](C)C(=O)c1ccc(N(C)C)cc1,0.372 µM (active)
4,Cc1ccc([N+](=O)[O-])cc1S(=O)(=O)N(C)N=Cc1cnc2ccc(Br)cn12,0.0132 µM (active)
5,CC(C)(C)[N+]([O-])=Cc1ccc(S(=O)(=O)O)cc1S(=O)(=O)O,inactive
6,CC(C)(N)c1ccc(-c2nc3ccccc3nc2-c2ccccc2)cc1,14.8 µM (active)
7,C[N+]1(C)[C@@H]2C[C@@H](OC(=O)C(O)(c3cccs3)c3cccs3)C[C@H]1[C@@H]1O[C@@H]12,inactive
8,CC[C@]12C=CCN3CC[C@@]4(c5cc([C@@]6(C(=O)OC)C[C@H]7C[C@@H](C(C)(F)F)CN(Cc8c6[nH]c6ccccc86)C7)c(OC)cc5N(C)[C@H]4[C@@](O)(C(=O)OC)[C@H]1OC(C)=O)[C@@H]32,0.0372 µM (active)
9,Cn1cc(-c2cnn3c(N)c(Br)c([C@H]4CCCNC4)nc23)cn1,2.64 µM (active)
10,CCn1c(=O)c2c(nc(C=Cc3ccc(OC)c(OC)c3)n2C)n(CC)c1=O,inactive
11,Cn1cc(C2=C(c3c4n(c5ccccc35)CCC(CN)C4)C(=O)NC2=O)c2ccccc21 (stereo not given),7.43 µM (active)
12,OC[C@H]1OC(O)C[C@@H](O)[C@H]1O (stereo not given in full),inactive
13,c1cc(CN2CCCNCCNCCCNCC2)ccc1CN1CCCNCCNCCCNCC1,inactive
14,CCNC(=O)c1cc2c(-c3cc(OCCN4CCCC4)c(Cl)cc3Cl)nc(N)nc2s1,6.62 µM (active)
15,CC(N[C@H]1CCCC[C@H]1NC(=O)c1ccc(Cl)cc1)c1cccc2ccccc12 (stereo not given in full),20.9 µM (active)
16,C=C(C)[C@@H]1CC[C@]2(C(=O)O)CC[C@]3(C)[C@H](CC[C@@H]4[C@@]5(C)CC[C@H](O)C(C)(C)[C@@H]5CC[C@]43C)[C@@H]12,inactive
17,Nc1ncn([C@@H]2O[C@H](CO)[C@@H](O)[C@@H]2O)c(=O)n1,18.7 µM (active)
18,Nc1ccn(C2CO[C@H](CO)O2)c(=O)n1 (stereo not given in full),inactive
19,CCC(C)CCCCC(=O)N[C@@H](CCN)C(=O)NC(C(=O)N[C@H](CCN)C(=O)N[C@@H]1CCNC(=O)C([C@@H](C)O)NC(=O)[C@@H](CCN)NC(=O)[C@@H](CCN)NC(=O)[C@@H](CC(C)C)NC(=O)[C@H](Cc2ccccc2)NC(=O)[C@H](CCN)NC1=O)[C@@H](C)O (stereo partly drawn) ({Octanoyl(6-Me)}-[Dab][ξThr(3R)][dDab][dDab][Dab]F[dL][dDab][dDab][ξThr(3R)]; lactam 4-C),inactive
20,C[C@@H]1[C@H](C)CC[C@]2(C(=O)O)CC[C@]3(C)C(=CC[C@@H]4[C@@]5(C)C[C@@H](O)[C@H](O)[C@@](C)(CO)[C@H]5CC[C@]43C)[C@@H]12,inactive

row,SMILES,Potency
1,C[C@H](NC(=O)C(C#N)=Cc1cccc(Br)n1)c1ccccc1,2.35 µM (active)
2,C=CC(=O)Nc1cccc(Nc2nc(NC3CCC(N(C)C)CC3)nc3c2ncn3C(C)C)c1 (stereo not given),0.0418 µM (active)
3,CCCCCCCCCCCC(CC1OC(=O)C1CCCCCC)OC(=O)C(CC(C)C)NC=O (stereo not given),inactive
4,C=C[C@@H]1CN2CCC1C[C@H]2[C@H](O)c1ccnc2ccc(OC)cc12 (stereo not given in full),inactive
5,C=C1CCC2[C@](C)(CO)C(O)CC[C@]2(C)C1CC=C1C(=O)OCC1O (stereo not given in full),inactive
6,O=C1c2c(O)cccc2[C@@H]([C@@H]2O[C@H](CO)[C@@H](O)[C@H](O)[C@H]2O)c2cc(CO)cc(O)c21,inactive
7,CC[C@H]1OC(=O)[C@H](C)[C@@H](O[C@H]2C[C@@](C)(OC)[C@@H](O)[C@H](C)O2)[C@H](C)[C@@H](O[C@@H]2O[C@@H](C)C[C@H](N(C)C)[C@@H]2O)[C@](C)(O)C[C@@H](C)C(=O)[C@H](C)[C@@H](O)[C@]1(C)O,inactive
8,CC(C)n1cnc2c(NCCc3ccc(O)cc3)nc(-c3csc4ccccc34)nc21,13.2 µM (active)
9,N#Cc1ccc(COC[C@H]2O[C@@H](n3c(NCc4ccc(Cl)c(Cl)c4)nc4c(N)ncnc43)[C@@H](O)[C@@H]2O)cc1,7.43 µM (active)
10,COc1cc(CCc2cc(NC(=O)c3ccc(N4C[C@@H](C)N[C@@H](C)C4)cc3)n[nH]2)cc(OC)c1,11.8 µM (active)
11,Nc1nc(N)c2nc(-c3cccc(O)c3)c(-c3cccc(O)c3)nc2n1,7.43 µM (active)
12,CCCCOc1ccc(C(=O)Nc2ccc(F)cc2F)cc1,inactive
13,C[C@@H](Cc1cc2c(c(C(N)=O)c1)N(CCCO)CC2)NCCOc1ccccc1OCC(F)(F)F,inactive
14,CC(=O)O[C@H]1C[C@@H]2CC[C@H]3[C@H]4C[C@H]([N+]5(C)CCCCC5)[C@@H](OC(C)=O)[C@@]4(C)CC[C@@H]3[C@@]2(C)C[C@H]1[N+]1(C)CCCCC1,inactive
15,Cn1cc(C[C@@H](N)C(=O)O)c2ccccc21,inactive
16,CCN(CC)CCCCNc1ncc2c(n1)N(C)C(=O)N(c1c(Cl)c(OC)cc(OC)c1Cl)C2,16.6 µM (active)
17,O=C(O)C(=O)Nc1cccc(C2=NN=N[N]2)c1,inactive
18,COC(=O)[C@@H]1CC2=CC(=O)CC[C@]2(C)[C@@]23O[C@@H]2C[C@@]2(C)[C@H](CC[C@@]24CCC(=O)O4)[C@@H]13,inactive
19,COc1cc2c(cc1OC)[C@@H]1C(=O)c3ccc4c(c3O[C@@H]1CO2)C=CC(C)(C)O4,0.0296 µM (active)
20,CC(=O)C1=C(O)C=C2Oc3c(C(C)=O)c(O)c(C)c(O)c3C2(C)C1=O (stereo not given),inactive
